Out of some 5,500 compounds screened, about 2,000 (36%) were called active. Inconclusive results (about 18%) are left out. This is one part of the list. A number with no mark means an inactive call. Rule as the data show it: active = normalized growth mostly below about 0.91 (no sharp cut-off); inconclusive = no clear call, values can overlap the other calls; inactive = mostly above about 0.92.
Test: chemical genetic growth profiling, strain panel (AID 1159580);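 also: tested at 20 µM; growth read once vehicle control cultures reached saturation at 30 °C; 1 = growth at the plate median or of vehicle wells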
Settings: growth OD

## C=C[C@@H](C1=CC(=O)C(OC)=C(OC)C1=O)c1ccccc1
S. cerevisiae deletion strains, locus YKL009W, strain mrt4, stronger effect = lower value
  normalized growth: 0.957
S. cerevisiae deletion strains, locus YKL068W, stronger effect = lower value
  normalized growth: 1
S. cerevisiae deletion strains, locus YKL085W, strain MDH1 (second series), stronger effect = lower value
  normalized growth: 0.936
S. cerevisiae deletion strains, locus YKL085W, strain MDH1, stronger effect = lower value
  normalized growth: 0.936
S. cerevisiae deletion strains, locus YKL160W, strain elf1, stronger effect = lower value
  normalized growth: 0.401 (active)
S. cerevisiae deletion strains, locus YKL190W, strain CNB1, stronger effect = lower value
  normalized growth: 0.0937 (active)
S. cerevisiae deletion strains, locus YKR001C, strain vps1, stronger effect = lower value
  normalized growth: 0.158 (active)
S. cerevisiae deletion strains, locus YKR026C, strain gcn3, stronger effect = lower value
  normalized growth: 0.945
S. cerevisiae deletion strains, locus YKR091W, strain srl3, stronger effect = lower value
  normalized growth: 0.95
S. cerevisiae deletion strains, locus YLL001W, strain dnm1, stronger effect = lower value
  normalized growth: 0.794 (active)
S. cerevisiae deletion strains, locus YLL026W, stronger effect = lower value
  normalized growth: 0.679 (active)
S. cerevisiae deletion strains, locus YLL041C, strain sdh2, stronger effect = lower value
  normalized growth: 0.811 (active)
S. cerevisiae deletion strains, locus YLR027C, strain aat2, stronger effect = lower value
  normalized growth: 0.448 (active)
S. cerevisiae deletion strains, locus YLR039C, strain RIC1, stronger effect = lower value
  normalized growth: 0.361 (active)
S. cerevisiae deletion strains, locus YLR058C, strain SHM2, stronger effect = lower value
  normalized growth: 0.98
S. cerevisiae deletion strains, locus YLR102C, strain apc9, stronger effect = lower value
  normalized growth: 0.515 (active)
S. cerevisiae deletion strains, locus YLR113W, strain HOG1, stronger effect = lower value
  normalized growth: 0.719 (active)
S. cerevisiae deletion strains, locus YLR221C, strain rsa3, stronger effect = lower value
  normalized growth: 0.363 (active)
S. cerevisiae deletion strains, locus YLR258W, strain gsy2, stronger effect = lower value
  normalized growth: 0.561 (active)
S. cerevisiae deletion strains, locus YLR262C, strain YPT6 (second series), stronger effect = lower value
  normalized growth: 0.17 (active)
S. cerevisiae deletion strains, locus YLR262C, strain YPT6, stronger effect = lower value
  normalized growth: 0.195 (active)
S. cerevisiae deletion strains, locus YLR268W, strain sec22, stronger effect = lower value
  normalized growth: 0.193 (active)
S. cerevisiae deletion strains, locus YLR320W, strain mms22, stronger effect = lower value
  normalized growth: 0.219 (active)
S. cerevisiae deletion strains, locus YLR342W, strain FKS1 (second series), stronger effect = lower value
  normalized growth: 0.331 (active)
S. cerevisiae deletion strains, locus YLR342W, strain FKS1, stronger effect = lower value
  normalized growth: 0.72 (active)
S. cerevisiae deletion strains, locus YLR357W, strain rsc2, stronger effect = lower value
  normalized growth: 0.901
S. cerevisiae deletion strains, locus YLR370C, strain arc18, stronger effect = lower value
  normalized growth: 0.811 (active)
S. cerevisiae deletion strains, locus YLR371W, strain rom2, stronger effect = lower value
  normalized growth: 0.285 (active)
S. cerevisiae deletion strains, locus YLR384C, strain iki3, stronger effect = lower value
  normalized growth: 0.982
S. cerevisiae deletion strains, locus YLR418C, strain cdc73, stronger effect = lower value
  normalized growth: 0.141 (active)
S. cerevisiae deletion strains, locus YML016C, strain PPZ1, stronger effect = lower value
  normalized growth: 0.292 (active)
S. cerevisiae deletion strains, locus YML032C, strain rad52, stronger effect = lower value
  normalized growth: 0.961
S. cerevisiae deletion strains, locus YML120C, strain ndi1, stronger effect = lower value
  normalized growth: 0.924
S. cerevisiae deletion strains, locus YML124C, strain tub3, stronger effect = lower value
  normalized growth: 0.981
S. cerevisiae deletion strains, locus YMR058W, strain fet3, stronger effect = lower value
  normalized growth: 0.612 (active)
S. cerevisiae deletion strains, locus YMR078C, strain ctf18, stronger effect = lower value
  normalized growth: 0.381 (active)
S. cerevisiae deletion strains, locus YMR125W, strain sto1, stronger effect = lower value
  normalized growth: 0.284 (active)
S. cerevisiae deletion strains, locus YMR129W, stronger effect = lower value
  normalized growth: 0.659 (active)
S. cerevisiae deletion strains, locus YMR205C, strain PFK2, stronger effect = lower value
  normalized growth: 0.689 (active)
S. cerevisiae deletion strains, locus YMR223W, strain ubp8, stronger effect = lower value
  normalized growth: 0.493 (active)
S. cerevisiae deletion strains, locus YMR231W, strain pep5, stronger effect = lower value
  normalized growth: 0.529 (active)
S. cerevisiae deletion strains, locus YMR307W, strain GAS1, stronger effect = lower value
  normalized growth: 0.224 (active)
S. cerevisiae deletion strains, locus YNL067W, strain RPL9B, stronger effect = lower value
  normalized growth: 0.67 (active)
S. cerevisiae deletion strains, locus YNL071W, strain lat1, stronger effect = lower value
  normalized growth: 0.0795 (active)
S. cerevisiae deletion strains, locus YNL183C, strain NPR1, stronger effect = lower value
  normalized growth: 0.799 (active)
S. cerevisiae deletion strains, locus YNL209W, strain ssb2, stronger effect = lower value
  normalized growth: 0.748 (active)
S. cerevisiae deletion strains, locus YNL233W, strain BNI4, stronger effect = lower value
  normalized growth: 0.121 (active)
S. cerevisiae deletion strains, locus YNL248C, strain rpa49, stronger effect = lower value
  normalized growth: 0.403 (active)
S. cerevisiae deletion strains, locus YNL250W, strain rad50, stronger effect = lower value
  normalized growth: 0.916
S. cerevisiae deletion strains, locus YNL271C, strain bni1, stronger effect = lower value
  normalized growth: 0.88 (active)
S. cerevisiae deletion strains, locus YNL298W, strain CLA4, stronger effect = lower value
  normalized growth: 0.925
S. cerevisiae deletion strains, locus YNL307C, strain MCK1, stronger effect = lower value
  normalized growth: 0.0762 (active)
S. cerevisiae deletion strains, locus YNL322C, strain KRE1 (second series), stronger effect = lower value
  normalized growth: 0.911
S. cerevisiae deletion strains, locus YNL322C, strain KRE1, stronger effect = lower value
  normalized growth: 0.835 (active)
S. cerevisiae deletion strains, locus YNR049C, strain mso1, stronger effect = lower value
  normalized growth: 0.986
S. cerevisiae deletion strains, locus YNR052C, strain pop2, stronger effect = lower value
  normalized growth: 0.983
S. cerevisiae deletion strains, locus YOL012C, strain htz1
  normalized growth: 0.17 (active)
S. cerevisiae deletion strains, locus YOL147C, strain pex11, stronger effect = lower value
  normalized growth: 0.959
S. cerevisiae deletion strains, locus YOR001W, strain rrp6, stronger effect = lower value
  normalized growth: 0.976
S. cerevisiae deletion strains, locus YOR061W, strain CKA2, stronger effect = lower value
  normalized growth: 0.829 (active)
S. cerevisiae deletion strains, locus YOR069W, strain VPS5, stronger effect = lower value
  normalized growth: 0.314 (active)
S. cerevisiae deletion strains, locus YOR070C, strain gyp1, stronger effect = lower value
  normalized growth: 0.487 (active)
S. cerevisiae deletion strains, locus YOR080W, strain dia2, stronger effect = lower value
  normalized growth: 1.01
S. cerevisiae deletion strains, locus YOR083W, strain WHI5, stronger effect = lower value
  normalized growth: 0.554 (active)
S. cerevisiae deletion strains, locus YOR106W, strain vam3, stronger effect = lower value
  normalized growth: 0.297 (active)
S. cerevisiae deletion strains, locus YOR136W, strain idh2, stronger effect = lower value
  normalized growth: 0.675 (active)
S. cerevisiae deletion strains, locus YOR144C, strain elg1, stronger effect = lower value
  normalized growth: 0.962
S. cerevisiae deletion strains, locus YOR184W, strain ser1, stronger effect = lower value
  normalized growth: 0.15 (active)
S. cerevisiae deletion strains, locus YOR231W, strain MKK1, stronger effect = lower value
  normalized growth: 0.93
S. cerevisiae deletion strains, locus YOR265W, strain rbl2, stronger effect = lower value
  normalized growth: 0.686 (active)
S. cerevisiae deletion strains, locus YOR270C, strain vph1, stronger effect = lower value
  normalized growth: 0.616 (active)
S. cerevisiae deletion strains, locus YOR290C, strain snf2, stronger effect = lower value
  normalized growth: 0.911
S. cerevisiae deletion strains, locus YOR316C, strain cot1, stronger effect = lower value
  normalized growth: 0.833 (active)
S. cerevisiae deletion strains, locus YPL051W, strain arl3, stronger effect = lower value
  normalized growth: 0.384 (active)
S. cerevisiae deletion strains, locus YPL078C, strain atp4, stronger effect = lower value
  normalized growth: 0.954
S. cerevisiae deletion strains, locus YPL106C, strain sse1, stronger effect = lower value
  normalized growth: 0.984
S. cerevisiae deletion strains, locus YPL240C, strain hsp82, stronger effect = lower value
  normalized growth: 0.625 (active)
S. cerevisiae deletion strains, locus YPL241C, strain CIN2, stronger effect = lower value
  normalized growth: 0.523 (active)
S. cerevisiae deletion strains, locus YPL256C, strain CLN2, stronger effect = lower value
  normalized growth: 0.895
S. cerevisiae deletion strains, locus YPR119W, strain clb2, stronger effect = lower value
  normalized growth: 0.615 (active)
S. cerevisiae deletion strains, locus YPR141C, strain kar3, stronger effect = lower value
  normalized growth: 0.983
S. cerevisiae deletion strains, locus YPR163C, strain tif3, stronger effect = lower value
  normalized growth: 0.151 (active)
S. cerevisiae deletion strains, locus YPR167C, strain met16, stronger effect = lower value
  normalized growth: 0.456 (active)
S. cerevisiae deletion strains, strain wtn01, stronger effect = lower value
  normalized growth: 0.196 (active)
S. cerevisiae strains, strain wild type, stronger effect = lower value
  normalized growth: 0.114 (active)
